# Source: PubChem (National Center for Advancing Translational Sciences (NCATS))
# TDP1 cell CPT: DT40-hTDP1 cell growth loss with CPT; chicken DT40 Tdp1-/-;hTDP1 cells + 20 nM CPT, ATP luminescence, 48 h; Potency, µM (highest dose often 46.2 µM), actives largely listed as inhibitors; hit rate 12% among 420,000; AID 686979; also: nearly all actives have a fitted effect of over 55% in size
#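 Chicken DT40 Tdp1-/- cells complemented with human TDP1, 400 cells/well, exposed to compounds plus 20 nM camptothecin for at least 48 h at 37 C; viability read as ATP content by CellTiter-Glo luminescence.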
# DT40 TDP1 no CPT: qHTS for Inhibitors of human tyrosyl-DNA phosphodiesterase 1 (TDP1): qHTS in cells in absence of CPT; DT40 Tdp1-/- hTDP1 cells, no CPT, ATP luminescence, 48 h; Potency, µM (titrated, usually from 46.2 µM), most hits filed as inhibitors; hit rate 15% among 420,000; AID 686978, 2013; also: nearly all actives have a fitted effect of over 55% in size
#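 Stably hTDP1-transfected Tdp1-null chicken DT40 cells were treated with library compounds minus camptothecin and grown for at least 48 hr at 37 °C, after which cellular ATP was quantified by luminescence.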
# HT1080 IDH1KD tx: toxicity to HT-1080 IDH1 knockdown cells (counter line). HT-1080 IDH1 knockdown viability, ATP luminescence, 48 h. Potency, µM (series often up to 46.1 µM), hits mostly cytotoxic. hit rate 2% among 360,000
#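 HT-1080-IDH1KD cells (IDH1 knocked down), 750/well in RPMI with 5% FBS, treated with compound 48 h at 37 degrees C. Viability by CellTiter-Glo luminescence, normalised to DMSO and no-cell wells; concentration-response curves classed.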
# HT1080-NT tox: kills 2HG-producing HT-1080-NT fibrosarcoma cells; HT-1080-NT fibrosarcoma viability, CellTiter-Glo ATP luminescence, 48 h; Potency, µM (doses to about 46.1 µM), most hits filed as cytotoxic; hit rate 1.6% among 360,000;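 also: NT is the 2HG producing partner of a matched IDH1 knockdown line; nearly all actives have a fitted effect of over 55% in size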
#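 Compounds were tested in concentration-response format on HT-1080-NT cells for 48 hours at 37 degrees C. Cell viability came from CellTiter-Glo luminescence; curves were classified by r2, response magnitude and activity.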
# IL-1B inflam inh: blocks inflammasome-driven IL-1 beta release | THP-1 LPS/ATP IL-1B secretion, AlphaLISA, 16 h; hits give low values | activity change, % at 57.5 µM | hit rate 4.7% among 360,000; in the data active = activity change below about -50%; inconclusive = mostly about -30% to -49%
#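 THP-1 cells pretreated 1 hr with compounds (up to 57.5 uM final), then stimulated with LPS (250 ng/mL final) plus ATP (1.25 mM final); secreted IL-1B measured by AlphaLISA after 16 hr, decreased signal indicating inhibition.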
# uPA generation: cell surface uPA generation inhibition. Potency, µM (series often up to 38.3 µM), actives largely listed as inhibitors. hit rate 0.31% among 330,000. cell surface uPA generation assay, qHTS; active = well fitted inhibition curve with a large enough effect; inconclusive = small, poorly fitted or top-dose-only effect; inactive = no such curve, though single readings can be large or run the other way; tested in mouse RAW 264.7 cells; also: nearly all actives have a fitted effect of over 55% in size
# Hits are given with their value; 0 = inactive; ? = inconclusive; - = not tested or not shown; ! = not confirmed by another sample; [ ] = another dose, or the depositor's remark. Most compounds without a hit are left out; they make up all but 19% or so of the library. Unless noted, calls follow the shape of the dose curve; as a rule, active = well fitted curve in the direction sought with a large enough effect; inconclusive = small, poorly fitted or top-dose-only effect, or another doubt; inactive = no such curve, though single readings can be large; an effect the other way counts as inactive or inconclusive.
SMILES,TDP1 cell CPT,DT40 TDP1 no CPT,HT1080 IDH1KD tx,HT1080-NT tox,IL-1B inflam inh,uPA generation
CC1CCN(C(=O)Cn2cc(C(=O)C3CC3)c3ccccc32)CC1,0,0,0,0,0,0
CCC(=O)C1=C(c2cccc([N+](=O)[O-])c2)N(C(=O)CC)n2c(nnc2-c2ccccc2)S1,4.11µM,3.26µM,-,-,-,-
CC(=O)c1ccc(NC(=O)c2nn(C)c3c2CS(=O)(=O)c2ccccc2-3)cc1,0,0,-,-,-,-
CNS(=O)(=O)c1cc(-c2nnc(N3CCOCC3)c3ccccc23)ccc1C,0,0,0,0,0,0
COc1cccc(C(=O)NN2CCOCC2)c1,0,0,0,0,0,0
CCCOC(=O)c1ccc(OCC(O)Cn2c(C)nc3ccccc32)cc1 (configuration not stated),2.59µM,2.59µM,0,0,0,0
COC(=O)Cn1nc(C)c2c(C)n(-c3ccccc3)nc2c1=O,0,0,-,-,-,-
CCN(C(=O)c1cc2c(=O)[nH]c3ccc(C)cc3c2s1)c1ccccc1C,2.6µM,2.9µM,?,0,0,0
COc1ccc(NS(=O)(=O)c2ccc(N3CCOCC3)c(NC(=O)c3ccc(OC)cc3)c2)cc1,16µM,16µM,0,0,0,0
COC(=O)N/N=C\c1c(C)nn(-c2ccccc2)c1Cl,0,0,0,0,0,0
O=C(CSc1nc2c(c(C(F)(F)F)n1)CCc1ccccc1-2)NCc1ccccc1,?,26µM,0,0,0,0
CN(C)S(=O)(=O)c1ccc(N=Cc2c(C(F)(F)F)[nH]n(C)c2=O)cc1,0,0,0,0,0,0
Cc1ccc(C)c(NC(=O)COc2coc(CN3CCc4ccccc4C3)cc2=O)c1,18µM,16µM,0,0,0,0
Cc1ccc(S(=O)(=O)N2[C@H](CC(=O)c3cccs3)OC[C@@H]2C)cc1,?,23.1µM,0,0,0,-
NC(Cc1ccc(C(F)(F)F)cc1)c1csc(NC(=O)Nc2ccccc2)n1 (configuration not stated),13µM,?,16µM,?,0,-
COc1ccccc1C(=O)NC(=O)Nc1ccc(-c2cc(C(F)(F)F)nn2-c2ccccc2)cc1,5.8µM,4.6µM,-,-,-,-
CCN(CC)CCCN(C(=O)c1ccc(Br)cc1)c1nc(-c2ccc(OC)cc2)cs1,0,?,?,?,-81.5,0
Cc1nc(-c2ccc(Cl)cc2)sc1CCNC(=O)c1ccc(C(F)(F)F)cc1,8.2µM,12µM,-,-,-,-
CC(C)CN=c1cc(-c2ccccc2)oc2ccc(Cl)cc12,?,?,?,?,0,0
O=C1/C(=C/c2ccc3c(c2)OCO3)Oc2cc(OCC(=O)N3CCC[C@H]3C(=O)O)ccc21,20.6µM,0,0,0,0,?
OC(c1ccc(F)c(F)c1)c1nc(-c2cc(F)cc(F)c2)cs1 (configuration not stated),0,0,0,?,0,-
C=CCC1CCCCC1=C(C#N)c1ccccc1 (configuration not stated),0,0,0,0,0,-
CCOC(=O)c1noc2ncnc(Nc3ccc(F)cc3F)c12,0,0,-,-,-,-
O=C(Nc1ccccc1)OCCOc1ccc(Cl)cc1Cl,?,0,0,0,0,0
O=C(Nc1ccc(N2CCCCC2)cc1)c1ccc2ccccc2n1,?,?,0,0,0,0
SMILES,TDP1 cell CPT,DT40 TDP1 no CPT,HT1080 IDH1KD tx,HT1080-NT tox,IL-1B inflam inh,uPA generation
Clc1ccc2nc(-c3ccccc3)c(CC3CCCCC3)n2c1,?,?,0,0,0,-
O=C(Nc1ccccc1)c1ccc(-n2nncc2-c2ccccc2)cc1,10µM,?,-,-,-,-
COC(=O)CSc1nnc2n(C3CCCCC3)c(=O)c3c4c(sc3n12)CCCC4,29µM,?,0,0,?,0
O=C(NCC(=O)N1CCCCCC1)c1ccc(OC(F)F)cc1,0,0,0,0,0,0
CC1(C(=O)NS(=O)(=O)C2CC2)CCCN(C(=O)c2ccc3ccccc3c2)C1 (configuration not stated),0.52µM,0.26µM,0,0,0,-
O=C(NCc1ccccc1)c1ccc2c(=O)n3c(nc2c1)CCCCC3,0,?,0,0,0,0
Cc1cc2cc3c(cc2nc1SCC(=O)N1c2ccccc2CC1C)OCO3 (configuration not stated),?,20.6µM,0[9.24 µM],?,0,0
Cc1nnc(SCC(=O)NCc2cccc(F)c2)c2nn(-c3ccccc3)c(C)c12,8.2µM,7.3µM,-,-,-,-
CCn1cc(C(=O)N(C)c2ccc(C(C)C)cc2)c2cc(OC)c(OC)cc2c1=O,?,18µM,-,-,-,-
CCOc1ccccc1N1CCN(CC(=O)NC(C)c2ccccc2)CC1 (configuration not stated),0,0,0,0,0,0
O=C(Nc1ccccc1)c1ccc(F)c(S(=O)(=O)N2CCOCC2)c1,0,0,0,0,0,0
NC(=O)CC1C(=O)N(c2ccccc2)C(=S)N1NC(=O)c1ccccc1 (configuration not stated),0,0,0,0,0,0
Oc1cccc(-c2ccc3nccn3c2)c1,?,?,?,0,-,-
CCN(CC)Cc1c(NC(=O)c2ccccc2)sc(C)c1C,0,?,0,0,0,0
CC1CCN(c2oc(/C=C/c3ccc(F)cc3)nc2C#N)CC1,?,14.6µM,-,-,-,-
COc1ccc(CCNC(=O)c2cc(-c3ccc(C)cc3)nc3n[nH]c(-c4ccccc4)c23)cc1OC,0,0,-,-,-,-
Cc1c(C(=O)N2CCCCC2C)sc2ncnc(N3CCc4ccccc4C3)c12 (configuration not stated),?,13µM,0,0,-97,0
COc1cccc(C(=O)N2CCC[C@@H]2C(=O)N2CCC[C@H]2C(=O)NCc2ccncc2)c1,0,0,0,0,0,-
Cc1cccc(N(C)S(=O)(=O)c2ccc3c(c2)C(C)(C)C(=O)N3C)c1,?,?,0,0,0,0
COc1ccc(NC(=O)c2nnn(Cc3ccc(Br)cc3F)c2N)c(OC)c1,0,0,-,-,-,-
COc1ccccc1Nc1ncc(C(=O)Nc2ccc(OC)c(OC)c2)c2ccccc12,18µM,16µM!,0,0,0,0
Cc1ccc2c(c1)C(=O)OC(C(=O)Nc1ccccc1C(=O)O)C2 (configuration not stated),0,0,-,-,-,-
CCC(=O)Nc1nc2c(OC)ccc(OC)c2s1,0,0,0,0,0,0
